Design in all cases: scale not given: direction of the effect not stated beside the values
For assay [1], the target named is Protein translocase subunit SecA (Escherichia coli (strain K12)) (UniProt P10408). The assay can be described thus: Assay to Identify E. coli SecA ATPase Inhibitors. It counts as functional. The settings on record: 30 µM.
Assay [2] has as its target T1, Ubiquitin-activating enzyme e1, putative (Leishmania donovani (strain BPK282A1)) (UniProt E9BSI1).
T1 sequence (whole entry): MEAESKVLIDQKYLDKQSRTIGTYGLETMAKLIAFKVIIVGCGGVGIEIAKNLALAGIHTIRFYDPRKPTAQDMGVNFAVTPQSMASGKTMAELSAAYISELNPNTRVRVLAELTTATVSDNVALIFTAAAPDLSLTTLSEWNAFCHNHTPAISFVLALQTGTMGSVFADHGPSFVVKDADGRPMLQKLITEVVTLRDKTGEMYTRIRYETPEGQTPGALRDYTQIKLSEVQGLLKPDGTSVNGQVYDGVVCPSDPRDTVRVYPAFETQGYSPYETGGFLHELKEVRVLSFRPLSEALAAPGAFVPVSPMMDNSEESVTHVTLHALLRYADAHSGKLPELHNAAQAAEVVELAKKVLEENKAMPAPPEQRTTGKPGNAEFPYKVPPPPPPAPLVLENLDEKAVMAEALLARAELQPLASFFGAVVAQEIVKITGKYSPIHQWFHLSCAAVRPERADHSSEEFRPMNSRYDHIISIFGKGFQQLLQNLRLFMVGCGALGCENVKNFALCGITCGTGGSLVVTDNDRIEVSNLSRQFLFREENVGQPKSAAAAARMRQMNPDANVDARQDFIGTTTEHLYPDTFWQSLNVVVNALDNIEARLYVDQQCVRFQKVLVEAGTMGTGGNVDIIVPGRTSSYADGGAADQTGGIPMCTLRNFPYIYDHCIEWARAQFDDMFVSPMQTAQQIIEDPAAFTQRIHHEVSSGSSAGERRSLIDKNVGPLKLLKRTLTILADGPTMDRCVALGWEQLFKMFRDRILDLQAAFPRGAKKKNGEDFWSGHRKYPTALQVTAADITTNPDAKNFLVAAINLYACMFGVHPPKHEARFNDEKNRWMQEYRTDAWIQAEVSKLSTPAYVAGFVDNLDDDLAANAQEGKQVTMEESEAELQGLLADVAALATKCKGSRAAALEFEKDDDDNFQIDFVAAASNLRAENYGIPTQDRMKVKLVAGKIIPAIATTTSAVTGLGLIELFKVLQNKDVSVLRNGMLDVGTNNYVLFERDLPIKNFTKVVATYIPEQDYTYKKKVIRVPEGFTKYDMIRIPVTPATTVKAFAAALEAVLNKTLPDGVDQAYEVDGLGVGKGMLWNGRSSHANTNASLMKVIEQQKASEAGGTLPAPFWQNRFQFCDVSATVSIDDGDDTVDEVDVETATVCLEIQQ
The experiment in a line: Leishmania donovani Ubiquitin Activating Enzyme (LdE1). As to conditions: 30 µM. It counts as functional.

Assay [3] addresses AMP-activated protein kinase, AMPK (Homo sapiens) (UniProt P54646+O43741+P54619+Q9UGJ0+Q9Y478+Q13131+Q9UGI9). The experiment in a line: AMP-dependent Kinase enzyme assay. An in vitro enzyme assay that detects ADP turnover that is directly proportional to AMPK activity. This uses naive AMPK that is activated during the assay with MK-8722. The class given is functional. The settings on record: 30 µM.

Assay [4] has as its target Sialic acid-binding Ig-like lectin 9 (Homo sapiens) (UniProt Q9Y336). The experiment in a line: Hs-Siglec9 ALPHAscreen SOP 20170721. As to conditions: 10 µM. For orientation: Bead proximity is the source of the signal in Alpha formats.
The test system of assay [5] is Trypanosoma cruzi. The experiment in a line: Trypanosoma cruzi phosphomannomutase and mannose-1-phosphate guanylyltransferase assay. It counts as functional. As to conditions: 10 µM.
Assay [6] concerns the target T2, Arginase-2, mitochondrial (Homo sapiens) (UniProt P78540).
T2 sequence (whole entry): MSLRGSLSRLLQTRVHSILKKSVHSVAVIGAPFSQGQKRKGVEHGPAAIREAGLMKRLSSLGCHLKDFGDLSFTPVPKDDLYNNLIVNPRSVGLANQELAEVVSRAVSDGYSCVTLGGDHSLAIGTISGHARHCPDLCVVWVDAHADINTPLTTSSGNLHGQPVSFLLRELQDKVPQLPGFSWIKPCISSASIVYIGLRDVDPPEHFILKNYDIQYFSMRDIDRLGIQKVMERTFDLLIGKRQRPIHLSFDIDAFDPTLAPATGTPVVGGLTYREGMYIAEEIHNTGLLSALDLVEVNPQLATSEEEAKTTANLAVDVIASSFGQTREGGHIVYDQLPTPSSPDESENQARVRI
The assay can be described thus: in vitro enzyme assay to detect the production of urea directly proportional to the activity of Arginase II. Note: in the data most compounds retested in dose-response had high values. As to conditions: 33.3 µM. It counts as functional.

In assay [7] the target is T3, Proteasome subunit beta (Trypanosoma cruzi) (UniProt O96673).
T3 sequence (whole entry): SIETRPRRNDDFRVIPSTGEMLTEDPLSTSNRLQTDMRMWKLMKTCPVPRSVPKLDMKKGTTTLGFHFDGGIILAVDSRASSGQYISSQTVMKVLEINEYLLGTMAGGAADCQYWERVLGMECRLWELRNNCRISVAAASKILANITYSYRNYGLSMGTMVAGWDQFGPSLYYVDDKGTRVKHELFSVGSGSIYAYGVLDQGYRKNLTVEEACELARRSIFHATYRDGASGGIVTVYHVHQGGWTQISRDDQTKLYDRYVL
The assay can be described thus: Trypanosoma cruzi proteasome chymotrypsin-like activity (TcProtChymo) assay. Note: in the data most compounds retested in dose-response had high values. The class given is functional. As to conditions: 9.37 µM.

The species named for assay [8] is Homo sapiens. The assay can be described thus: To identify inhibition of the IFN signalling (Jak-Stat) pathway via expression of an eGFP reporter gene under the control of an IFN-stimulated response element (ISRE) containing MxA promoter. As to conditions: 30 µM. It counts as functional. On the technique in general: In a reporter assay the amount or activity of a reporter protein is the signal.

Assay [9] has as its target T4, Tyrosyl-tRNA synthetase, putative (Trypanosoma cruzi (strain CL Brener)) (UniProt Q4DSP6).
T4 sequence (whole entry): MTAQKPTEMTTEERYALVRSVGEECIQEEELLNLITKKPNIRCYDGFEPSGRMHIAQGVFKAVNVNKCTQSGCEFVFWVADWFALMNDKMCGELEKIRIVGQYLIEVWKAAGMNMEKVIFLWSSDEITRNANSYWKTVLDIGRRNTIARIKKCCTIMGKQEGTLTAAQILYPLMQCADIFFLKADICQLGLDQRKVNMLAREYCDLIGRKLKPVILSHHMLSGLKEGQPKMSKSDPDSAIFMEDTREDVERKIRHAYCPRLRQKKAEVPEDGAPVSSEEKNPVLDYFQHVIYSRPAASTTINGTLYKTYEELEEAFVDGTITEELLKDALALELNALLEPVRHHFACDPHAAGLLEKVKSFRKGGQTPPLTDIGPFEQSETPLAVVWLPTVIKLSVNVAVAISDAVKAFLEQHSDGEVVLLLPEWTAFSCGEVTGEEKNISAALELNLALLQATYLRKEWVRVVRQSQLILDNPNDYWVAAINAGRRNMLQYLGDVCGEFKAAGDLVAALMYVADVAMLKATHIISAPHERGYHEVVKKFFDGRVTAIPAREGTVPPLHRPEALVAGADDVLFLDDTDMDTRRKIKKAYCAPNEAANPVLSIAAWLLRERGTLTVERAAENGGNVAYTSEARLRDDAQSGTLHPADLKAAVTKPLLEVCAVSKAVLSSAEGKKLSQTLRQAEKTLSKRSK
The experiment in a line: Trypanosoma cruzi tyrosyl tRNA synthetase (TcYRS) _High Tyrosine SOP. Note: in the data most compounds retested in dose-response had high values. The class given is functional. As to conditions: 30 µM.

Assay [10] concerns the target T4, Tyrosyl-tRNA synthetase, putative (Trypanosoma cruzi (strain CL Brener)). The experiment in a line: Trypanosoma cruzi tyrosyl tRNA synthetase (TcYRS) SOP. It counts as functional. As to conditions: 30 µM.
Assay [11] has as its target Chromo domain-containing protein 1 (Saccharomyces cerevisiae (strain ATCC 204508 / S288c) (Baker's yeast)) (UniProt P32657). The assay can be described thus: ScCHD-1 Enzyme Inhibition Assay. Note: in the data most compounds retested in dose-response had high values. The class given is functional. As to conditions: 30 µM.

For some of these results: Entries with a potency or affinity are not part of this list.

Sequence of Chromo domain-containing protein 1 (Saccharomyces cerevisiae (strain ATCC 204508 / S288c) (Baker's yeast)) (P32657 whole entry, the tested form may be a part): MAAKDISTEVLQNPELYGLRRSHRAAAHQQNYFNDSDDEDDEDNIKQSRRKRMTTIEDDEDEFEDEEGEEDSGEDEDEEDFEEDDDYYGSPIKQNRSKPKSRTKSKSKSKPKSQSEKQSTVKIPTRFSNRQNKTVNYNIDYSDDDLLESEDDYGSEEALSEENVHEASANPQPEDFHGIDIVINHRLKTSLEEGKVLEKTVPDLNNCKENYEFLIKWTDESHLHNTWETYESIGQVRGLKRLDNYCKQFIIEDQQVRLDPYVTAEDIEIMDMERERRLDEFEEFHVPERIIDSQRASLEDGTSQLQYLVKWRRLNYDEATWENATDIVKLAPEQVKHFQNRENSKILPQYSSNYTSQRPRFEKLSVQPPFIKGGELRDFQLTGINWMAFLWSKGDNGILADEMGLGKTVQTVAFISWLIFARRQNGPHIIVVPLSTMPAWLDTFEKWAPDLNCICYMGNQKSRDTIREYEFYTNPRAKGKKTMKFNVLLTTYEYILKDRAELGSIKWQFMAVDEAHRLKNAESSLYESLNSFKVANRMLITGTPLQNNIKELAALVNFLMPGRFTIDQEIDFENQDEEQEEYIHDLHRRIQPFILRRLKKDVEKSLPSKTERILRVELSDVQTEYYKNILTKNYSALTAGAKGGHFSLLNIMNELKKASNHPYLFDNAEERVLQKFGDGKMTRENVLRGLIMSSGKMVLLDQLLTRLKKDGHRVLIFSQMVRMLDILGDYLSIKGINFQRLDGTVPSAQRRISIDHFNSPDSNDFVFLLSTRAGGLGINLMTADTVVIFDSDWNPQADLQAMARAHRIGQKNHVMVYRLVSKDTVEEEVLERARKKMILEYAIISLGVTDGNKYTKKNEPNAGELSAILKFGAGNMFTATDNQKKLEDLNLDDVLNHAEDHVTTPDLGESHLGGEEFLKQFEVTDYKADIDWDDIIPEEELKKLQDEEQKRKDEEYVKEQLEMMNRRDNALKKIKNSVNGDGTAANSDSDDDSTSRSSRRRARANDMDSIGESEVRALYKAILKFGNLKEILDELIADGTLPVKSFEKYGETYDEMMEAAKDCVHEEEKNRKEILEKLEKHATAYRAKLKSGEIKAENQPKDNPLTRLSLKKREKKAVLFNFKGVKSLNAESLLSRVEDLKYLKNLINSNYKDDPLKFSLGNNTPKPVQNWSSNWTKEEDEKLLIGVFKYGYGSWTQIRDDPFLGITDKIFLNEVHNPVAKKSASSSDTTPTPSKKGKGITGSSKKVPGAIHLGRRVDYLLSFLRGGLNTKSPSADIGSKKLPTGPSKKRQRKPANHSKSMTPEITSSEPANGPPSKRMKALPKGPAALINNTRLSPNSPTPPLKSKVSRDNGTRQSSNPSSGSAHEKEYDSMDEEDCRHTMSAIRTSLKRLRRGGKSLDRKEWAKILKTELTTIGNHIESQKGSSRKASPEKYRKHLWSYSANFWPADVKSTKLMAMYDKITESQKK
Sequence of Protein translocase subunit SecA (Escherichia coli (strain K12)) (P10408 whole entry): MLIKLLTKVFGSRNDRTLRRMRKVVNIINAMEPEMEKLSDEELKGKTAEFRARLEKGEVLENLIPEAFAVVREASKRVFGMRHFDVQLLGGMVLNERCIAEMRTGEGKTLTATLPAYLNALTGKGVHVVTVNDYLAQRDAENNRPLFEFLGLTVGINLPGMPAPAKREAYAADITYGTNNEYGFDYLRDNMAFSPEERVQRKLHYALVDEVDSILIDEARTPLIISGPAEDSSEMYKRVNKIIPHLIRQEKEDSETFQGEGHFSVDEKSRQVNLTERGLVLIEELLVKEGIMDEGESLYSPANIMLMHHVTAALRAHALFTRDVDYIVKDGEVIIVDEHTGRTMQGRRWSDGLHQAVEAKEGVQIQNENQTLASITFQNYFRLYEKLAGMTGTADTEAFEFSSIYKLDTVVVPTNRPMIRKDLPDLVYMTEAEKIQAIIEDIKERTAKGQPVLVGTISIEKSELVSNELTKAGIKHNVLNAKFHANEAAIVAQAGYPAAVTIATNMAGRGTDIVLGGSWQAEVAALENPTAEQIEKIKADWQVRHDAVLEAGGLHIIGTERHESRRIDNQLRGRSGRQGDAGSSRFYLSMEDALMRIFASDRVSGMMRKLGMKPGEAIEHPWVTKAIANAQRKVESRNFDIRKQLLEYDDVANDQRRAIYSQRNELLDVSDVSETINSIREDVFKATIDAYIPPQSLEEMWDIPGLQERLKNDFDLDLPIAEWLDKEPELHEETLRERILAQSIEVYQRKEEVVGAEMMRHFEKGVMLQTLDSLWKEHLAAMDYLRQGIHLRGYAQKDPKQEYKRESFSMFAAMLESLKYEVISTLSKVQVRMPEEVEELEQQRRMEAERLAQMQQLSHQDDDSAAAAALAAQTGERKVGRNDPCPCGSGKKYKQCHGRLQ
Sequence of Sialic acid-binding Ig-like lectin 9 (Homo sapiens) (Q9Y336 whole entry): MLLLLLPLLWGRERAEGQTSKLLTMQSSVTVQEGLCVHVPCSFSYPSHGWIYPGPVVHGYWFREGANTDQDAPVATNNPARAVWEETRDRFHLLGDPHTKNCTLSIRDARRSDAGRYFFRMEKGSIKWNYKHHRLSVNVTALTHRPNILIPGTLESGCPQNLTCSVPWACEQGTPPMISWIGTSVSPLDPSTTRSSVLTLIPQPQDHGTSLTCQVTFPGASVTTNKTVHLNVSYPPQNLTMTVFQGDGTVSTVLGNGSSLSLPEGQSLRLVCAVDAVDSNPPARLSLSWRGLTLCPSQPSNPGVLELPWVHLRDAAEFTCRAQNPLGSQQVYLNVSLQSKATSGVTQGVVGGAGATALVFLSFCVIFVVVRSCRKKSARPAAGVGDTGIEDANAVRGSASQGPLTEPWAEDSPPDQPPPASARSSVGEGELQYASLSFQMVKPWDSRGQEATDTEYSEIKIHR

For the compound `OC(CN1CCN(Cc2nnc(C3CC3)o2)CC1)c1ccccc1` (stereo unspecified), the Percent Effect in assay [1] is -4.5%; in assay [2] it was 10.1%; in [3], -8.23%; in assay [4] it was 15.1%; in [5], -3.31%; in [6], 1.9%. Also, the Percent Effect was -3.19% in assay [7]; 17.6% in [8]; 2.46% in [9]; 13.9% in assay [10]; -2.36% in assay [11].
On to `CN(C)Cc1nnc(C2CCN(C(=O)CCc3cccs3)CC2)n1C`, for which the Percent Effect in assay [1] is -3.21%; in assay [2], 13.5%; in [3], -7.22%; in assay [4], 25.4%; in [5] it was 4.83%; in assay [6], 1.43%. For the same compound, the Percent Effect turned out to be 12.1% in assay [7]; 5.64% in assay [8]; 6.88% in assay [9]; 14.6% in assay [10]; 72.9% in assay [11].
As to `CCN(Cc1nc2c(cnn2C)c(=O)[nH]1)c1cccc(F)c1`, the Percent Effect is -1.38% in assay [1]; 11.4% in [2]; 6.32% in assay [3]; 2.17% in assay [4]; -2.36% in assay [5]; -6.24% in assay [6]. The Percent Effect in assay [7] was 15.3%; in assay [8], 9.49%; in assay [9], 1.04%; in [10] it was 15.2%; in assay [11], -15.7%.
For `CCc1ncc(C(=O)NCCNC(=O)Cc2ccc(F)cc2)s1`, the Percent Effect in assay [1] was -1.95%; in [2], 8%; in assay [3] it was -16.6%; in [4] it was 11.1%; in assay [5], 5.55%; in assay [6], 16.7%. Moreover, the Percent Effect in assay [7] was 11.3%; in assay [8], -8.05%; in assay [9] it was 7.1%; in assay [10], 16.1%; in [11], -3.11%.
`O=C(NCc1cc[nH]n1)N1CCN(c2ccccc2Cl)CC1`: the Percent Effect in assay [1] was -5%; in assay [2], 23.7%; in [3] it was -1.65%; in [4], 3.62%; in [5] it was 1.96%; in assay [6], -0.719%. Also, the Percent Effect is 14.1% in assay [7]; 15.6% in [8]; 7.39% in [9]; 18.5% in assay [10]; -10.1% in assay [11].
For the compound `Cc1ccc(N2CC3(COCCN(Cc4cccnc4)C3)OCC2=O)s1` (stereo unspecified), the Percent Effect is -6.13% in assay [1]; 2.6% in [2]; 20.6% in assay [3]; -4.32% in assay [4]; -2.27% in assay [5]; 0.645% in assay [6]. Moreover, the Percent Effect is 4.18% in assay [7]; 21.4% in assay [8]; -2.12% in assay [9]; -3.85% in assay [10]; -1.59% in assay [11].
On to `O=C(c1ccncc1)N1CCCn2c(CN3CCCCC3)nnc2C1`, for which the Percent Effect was -3.23% in assay [1]; 2.67% in [2]; 9.49% in [3]; 2.61% in assay [4]; 4.13% in [5]; -5.36% in assay [6]. For the same compound, the Percent Effect in assay [7] is 5.9%; in [8], -3.57%; in assay [9], 5.32%; in assay [10], -1.28%; in assay [11], 1.13%.
On to `CC(C)c1nn(C)c(N(C)C)c1CNCc1ccc2c(c1)OCO2`, for which the Percent Effect in assay [1] is -3%; in assay [2] it was 7.89%; in assay [3], -15.5%; in assay [4], 1.82%; in assay [5] it was -7%; in assay [6], 2.16%. The Percent Effect was -2.45% in assay [7]; -9% in assay [8]; -0.493% in assay [9]; 11.1% in assay [10]; 0.321% in assay [11].
In the case of `CCOc1ccc(C2CC(=O)Nc3c2c(=O)nc2sccn32)cc1` (stereo unspecified), the Percent Effect in assay [1] was -6.79%; in assay [2], 17.3%; in assay [3], -2.62%; in assay [4], 8.5%; in assay [5], 1.97%; in [6] it was -6.51%. Besides, the Percent Effect in [7] is 9.06%; in assay [8], 7.35%; in assay [9], 4.23%; in assay [10] it was 7.69%; in assay [11], -13.3%.
Take `COc1cccc2cc(CNC(C)(C)C(=O)N3CCC(O)CC3)oc12`: the Percent Effect was -4.3% in assay [1]; 5.06% in assay [2]; -3.21% in assay [3]; -2.38% in assay [4]; 7.08% in assay [5]; -0.76% in assay [6]. The Percent Effect in [7] was -6.14%; in [8] it was -31.3%; in [9] it was 6.4%; in assay [10], 3.8%; in [11], -3.05%.
For the compound `O=C(c1cnccn1)N1CCc2onc(CN3CCOCC3)c2C1`, the Percent Effect in [1] is -1.8%; in assay [2] it was 0%; in [3] it was 11.9%; in assay [4], -11%; in assay [5], -6.75%; in [6], 2.87%. For the same compound, the Percent Effect is 11.8% in assay [7]; 13.9% in assay [8]; 1.08% in [9]; 2.56% in assay [10]; -5.16% in assay [11].

For the origin of these results see ChEMBL document CHEMBL3988442, “University of Dundee, Small-Polar-MMV Screening Library” (2021).
